DT40 TDP1 CPT – qHTS for Inhibitors of human tyrosyl-DNA phosphodiesterase 1 (TDP1): qHTS in cells in presence of CPT; actives 12% (n = 420,000); Potency, µM (highest dose often 46.2 µM), actives largely listed as inhibitors; chicken DT40 Tdp1-/-;hTDP1 cells + 20 nM CPT, ATP luminescence, 48 h; note: nearly all actives have a fitted effect of over 55% in size
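Chicken DT40 Tdp1-/- cells stably complemented with human TDP1 were seeded at 400 cells/well in medium containing 20 nM camptothecin, exposed to pin-transferred compounds, and grown at 37 °C for at least 48 hr. Viability was read as ATP luminescence.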
ATXN2 expr inh – Primary qHTS for Inhibitors of ATXN expression. HEK-293 ATXN2-luciferase reporter, luminescence, 24 h. Potency, µM (doses to about 57 µM), actives largely listed as inhibitors. actives 0.72% (n = 360,000). AID 1745845, 2022; note: nearly all actives have a fitted effect of over 55% in size
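qHTS (up to 57 uM final) was run with 24 h compound exposure of reporter cells at 37 °C. Each well was multiplexed: SteadyGlo luminescence measured ATXN2-luciferase expression after a fluorogenic Gly-Phe-AFC viability readout (25 uM final).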
HepG2 tox-1 – qHTS for Inhibitors of TGF-b: Cytotox Counterscreen | HepG2 CAGA-GFP viability, ATP luminescence, 18 h | actives 0.76% (n = 410,000) | Potency, µM (top dose mostly 46.1 µM), hits mostly cytotoxic
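CellTiter-Glo luminescence gave cytotoxicity after 18 hours at 37 degrees C. The cells were HepG2 CAGA-GFP in 1% FBS DMEM, stimulated with 500 pg/mL TGF-beta after compound addition. %Activity was normalised to no-cell wells (complete cell-killing) and DMSO (no toxicity), and curves were fitted and classified.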
TDP1 cell noCPT – qHTS for Inhibitors of human tyrosyl-DNA phosphodiesterase 1 (TDP1): qHTS in cells in absence of CPT; actives 15% (n = 420,000); Potency, µM (highest dose often 46.2 µM), hits mostly inhibitors; DT40 Tdp1-/- hTDP1 cells, no CPT, ATP luminescence, 48 h; note: nearly all actives have a fitted effect of over 55% in size
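Camptothecin absent (DMSO only). Human TDP1-complemented DT40 knockout cells, 400 cells/well, 37 °C for minimum 48 hr; ATP measured via CellTiter-Glo, 30 min dark incubation, luminescence.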
TGFb inhibitor – qHTS for Inhibitors of TGF-b | HepG2 CAGA-GFP TGF-b/SMAD3 reporter, GFP fluorescence, 18 h; TGF-beta stimulated, 500 pg/mL final | Potency, µM (top dose mostly 46.1 µM), usual class: inhibitors | actives 1.2% (n = 410,000); note: nearly all actives have a fitted effect of over 65% in size
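HEPG2 CAGA-GFP, 1000 cells/well; 2 h settle, 37 C; cpd via pin tool; TGF-b 500 pg/mL final; 18 h, 37 C; GFP imaging ex488/em500-530; %Activity normalised to -TGF-b and +DMSO controls; CRC fit, curve class.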
S2 tox – Viability Counterscreen for Primary qHTS for Inhibitors of ATXN expression. Potency, µM (titrated, usually from 56.7 µM), most hits filed as cytotoxic. actives 0.49% (n = 400,000). S2 cells (HEK-293 line with an ATXN2-luciferase reporter) viability, CellTiter-Fluor protease fluorescence, 24 h; note: nearly all actives have a fitted effect of over 40% in size
TGFb confirm – qHTS for Inhibitors of TGF-b: Confirmation of Cherry Picks; Potency, µM (titrated, usually from 46.1 µM), hits mostly inhibitors; AID 720534, 2013; shares compounds with TGFb inhibitor; actives 63% (n = 1,600); HepG2 CAGA-GFP TGF-b reporter, GFP fluorescence, 18 h; cells stimulated with TGF-beta, 500 pg/mL; note: nearly all actives have a fitted effect of over 65% in size
HepG2 tox-2 – qHTS for Inhibitors of TGF-b: Cytotox Counterscreen for Cherry Picks. shares compounds with TGFb inhibitor. HepG2 CAGA-GFP viability, ATP luminescence, 18 h; cells stimulated with TGF-beta, 500 pg/mL. Potency, µM (doses to about 46.1 µM), actives largely listed as inhibitors. actives 27% (n = 1,600); note: nearly all actives have a fitted effect of over 70% in size
CCL64 TGFb inh – qHTS for Inhibitors of TGF-b: CCL64 Cells Orthogonal Assay for Cherry Picks. shares compounds with TGFb inhibitor. CCL64 CAGA-GFP reporter, TGF-b stimulated, GFP fluorescence, 18 h. Potency, µM (series often up to 46.1 µM), most hits filed as inhibitors. actives 41% (n = 1,600); note: nearly all actives have a fitted effect of over 65% in size
TGFb COP inh – qHTS for Inhibitors of TGF-b: Hit Validation in HepG2 Cells using COP promoter | HepG2 COP-GFP TGF-b reporter, GFP fluorescence, 18 h; cells stimulated by added recombinant TGF-beta | AID 720537, 2013 | Potency, µM (doses to about 46.1 µM), usual class: inhibitors | actives 3% (n = 1,600) | shares compounds with TGFb inhibitor; note: nearly all actives have a fitted effect of over 70% in size
Each line names hits and unclear results; the compound was inactive in the other large screens (follow-up assays come after a bar, where shown). Only some compounds are listed: those with a hit (about 17% of all), similar ones and a draw of the others. Calls come from the whole dose curve; as a rule, active = well fitted curve in the direction sought with a large enough effect; inconclusive = small, poorly fitted or top-dose-only effect, or another doubt; inactive = no such curve, though single readings can be large; an effect the other way counts as inactive or inconclusive.

CC(=O)Oc1ccc(N(C(C)=O)S(=O)(=O)c2cccs2)c2ccccc12	DT40 TDP1 CPT 11.6µM, ATXN2 expr inh 25.1µM, TDP1 cell noCPT inconclusive, TGFb inhibitor 10µM, S2 tox inconclusive | TGFb confirm inconclusive | HepG2 tox-2 inactive | CCL64 TGFb inh inconclusive | TGFb COP inh inactive
Cc1ccccc1NC(=O)CSc1nnc(COc2ccc(Cl)cc2)o1	none
CCCCCCOC(=O)C[N+](C)(C)CCOC1CC2CCC1(C)C2(C)C (centres undefined)	DT40 TDP1 CPT inconclusive, TDP1 cell noCPT inconclusive
NC(=O)c1cccc(-c2cnc(N)c(C(=O)c3cccnc3)n2)c1	DT40 TDP1 CPT 2.31µM, TDP1 cell noCPT 9.2µM, TGFb inhibitor 10µM, S2 tox inconclusive | TGFb confirm 4.61µM | HepG2 tox-2 16.4µM | CCL64 TGFb inh inactive | TGFb COP inh inactive
CC(C)C[C@H]1CNC(=S)N1C[C@H]1CCCN1C[C@H](Cc1ccc(O)cc1)N1C[C@H](Cc2ccccc2)N(CC2CCCCCC2)C1=S	DT40 TDP1 CPT 18.4µM, TDP1 cell noCPT 18.4µM, TGFb inhibitor inconclusive, S2 tox inconclusive | TGFb confirm inconclusive | HepG2 tox-2 inactive | CCL64 TGFb inh inconclusive | TGFb COP inh inactive
COc1ccc(OC)c(S(=O)(=O)Nc2cc(Cl)cc(Cl)c2)c1	TGFb inhibitor 7.9µM | TGFb confirm 21µM | HepG2 tox-2 inactive | CCL64 TGFb inh inactive | TGFb COP inh inactive
Cc1ccc(C)c(NS(=O)(=O)c2cc3c(cc2Cl)NC(=O)CO3)c1	DT40 TDP1 CPT inconclusive, TDP1 cell noCPT inconclusive
O=S(=O)(c1cccs1)N1CCN(CC(O)COC2CCCc3ccccc32)CC1 (centres undefined)	none
O=S(=O)(Nc1cccc2cccnc12)c1ccccc1	DT40 TDP1 CPT 13µM, ATXN2 expr inh 8.91µM, TDP1 cell noCPT 8.2µM, TGFb inhibitor 7.08µM, S2 tox inconclusive | TGFb confirm 23.1µM | HepG2 tox-2 inconclusive | CCL64 TGFb inh 11.6µM | TGFb COP inh inactive
COc1ccccc1Cc1c(-c2ccc(F)cc2)nc2ccc(Br)cn12	DT40 TDP1 CPT inconclusive, TDP1 cell noCPT inconclusive, TGFb inhibitor 10µM, S2 tox inconclusive | TGFb confirm inconclusive | HepG2 tox-2 inconclusive | CCL64 TGFb inh inconclusive | TGFb COP inh inactive
CC(C)(C)c1ccc(OCCNC(=S)Nc2ccccc2)cc1	DT40 TDP1 CPT 2.91µM, TDP1 cell noCPT 5.8µM, TGFb inhibitor 14.1µM | TGFb confirm inconclusive | HepG2 tox-2 inconclusive | CCL64 TGFb inh inconclusive | TGFb COP inh inactive
CC(C)(C)OC(=O)[C@H](Cc1ccccc1)NC(=O)c1nc[nH]c1C(=O)N[C@@H](Cc1ccccc1)C(=O)OC(C)(C)C	DT40 TDP1 CPT 15µM, ATXN2 expr inh inconclusive, TDP1 cell noCPT 18µM, TGFb inhibitor 13µM, S2 tox inconclusive | TGFb confirm 15µM | HepG2 tox-2 inconclusive | CCL64 TGFb inh inconclusive | TGFb COP inh inactive
CCC1CN(CCNC(=O)C(C)(C)O)Cc2cc(OC)ccc2O1 (centres undefined)	none (no result: ATXN2 expr inh, HepG2 tox-1, TGFb inhibitor)
O=C(O)C1=C2C(=O)Nc3cccc(c32)C2(C1)C(=O)Nc1ccccc12 (centres undefined)	S2 tox inconclusive (no result: ATXN2 expr inh)
COc1cc2c(c(OC)c1OC)-c1ccc(OC)c(=O)cc1C(NC(=O)c1ccccc1)CC2 (centres undefined)	DT40 TDP1 CPT 0.0092µM, TDP1 cell noCPT 0.018µM, TGFb inhibitor inconclusive | TGFb confirm inconclusive | HepG2 tox-2 inactive | CCL64 TGFb inh inconclusive | TGFb COP inh inconclusive
O=C(Cn1cnc2c(nnn2Cc2ccc(F)cc2)c1=O)N1CCCCC1	none
O=C1C=C(c2ccc(Oc3ccccc3)cc2)C[C@@H](c2ccc3c(c2)OCO3)C1	DT40 TDP1 CPT inconclusive, TGFb inhibitor inconclusive
CSCCC(NS(=O)(=O)c1cccc(C(F)(F)F)c1)C(=O)Nc1ccccc1N1CCCC1 (centres undefined)	DT40 TDP1 CPT inconclusive, TDP1 cell noCPT inconclusive, TGFb inhibitor 14.1µM, S2 tox inconclusive | TGFb confirm 16.4µM | HepG2 tox-2 inactive | CCL64 TGFb inh 16.4µM | TGFb COP inh inactive
CC(C)Cn1c(N)c(C(=O)COC(=O)c2c(O)c(Cl)cc(Cl)c2Cl)c(=O)n(C)c1=O	none
CCCc1cc(-c2[nH]ncc2-c2ccc(C(=O)OCC)o2)c(O)cc1O	DT40 TDP1 CPT inconclusive, HepG2 tox-1 20µM, TDP1 cell noCPT inconclusive, TGFb inhibitor 10µM, S2 tox inconclusive | TGFb confirm inactive | HepG2 tox-2 inactive | CCL64 TGFb inh inconclusive | TGFb COP inh inactive
COc1ccc(-c2nc3ccc(Br)cn3c2Cc2cccc(Cl)c2)cc1OC	DT40 TDP1 CPT inconclusive, TDP1 cell noCPT 21µM, TGFb inhibitor 13µM, S2 tox inconclusive | TGFb confirm 18µM | HepG2 tox-2 inconclusive | CCL64 TGFb inh inconclusive | TGFb COP inh inactive
O=C(NC1CCCC1)c1cccc(S(=O)(=O)Nc2ccccc2F)c1	none
Oc1ccc(C[C@H]2CNC(=S)N2CC2CCCN2C[C@H](Cc2ccc(O)cc2)N2C[C@H](Cc3ccc(O)cc3)N(CC3CCCCCC3)C2=S)cc1 (some centres undefined)	DT40 TDP1 CPT 23.1µM, ATXN2 expr inh 20µM, TDP1 cell noCPT 18.4µM, TGFb inhibitor 7.94µM, S2 tox inconclusive | TGFb confirm 16.4µM | HepG2 tox-2 inconclusive | CCL64 TGFb inh 3.26µM | TGFb COP inh inactive
O=C(c1ccc2c(c1)CCC2)N1CCN(Cc2ccccc2)CC1	DT40 TDP1 CPT inconclusive, TDP1 cell noCPT inconclusive (no result: ATXN2 expr inh)
CCOc1ccc(NC(=O)C2CCN(S(C)(=O)=O)CC2)cc1	DT40 TDP1 CPT inconclusive

High-throughput results as filed in PubChem.
